40 sequences from the supplement of paper PMC6555819 can be followed below.

This test concerns VDR:RXRa (NR concentration 270 nM, RXRa partner concentration 90 nM). As to the kind of experiment: PBM binding z-score (relative to random genomic background probes); higher = stronger binding; sequences stand for … in GC…GCGATTGACAGCGTAGAATGAAGG
How it is done:
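Protein-binding microarray (Agilent 4x180K custom design, double-stranded 60-nt probes: 5' GC cap, 34-nt variable region, 24-nt constant primer region; full probe sequence given). Purified or IVT nuclear receptor:RXRα heterodimers (3:1 NR:RXRα, mostly 270:90 nM) or homodimers were incubated for 1 h in PBS with 2% milk and no ligand, then detected with Alexa488 antibodies. Fluorescence from o1-orientation probes (~5 replicates averaged) was converted to z-scores against 500 random hg19 background probes. Variable regions are seed direct-repeat (DR0–DR5) sites, all their single-nucleotide variants and half-site ablations.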
In turn, CTCGAAAGGTCGTGCTCTGGTGAGTATACCAAAC came in with a PBM binding z-score of 3.19.

Consider CTCGAAAGGTCGTGCTCAGGTGCGTATACCAAAC, for which the PBM binding z-score was found to be 3.57.

In turn, ATATCTAGGTAACCAAGTTCAGTGAATGCCGAAC gave a PBM binding z-score of 3.97.

In turn, AGAACGAGGGCTCGCTGAGTTGATAGCAGAGTAG came in with a PBM binding z-score of -0.517.

For CGAACTAGGTCAGAAGAGGACAGTGAAGGATGAT, the PBM binding z-score is 1.69.

For the sequence TCATATAGATAATACAGGTGAAAGTCGGCATCTA, the PBM binding z-score was 1.17.

For the sequence CAAACTAGGTCACGAAAAGTCAAAGTCGAATGAC, the PBM binding z-score came out at 2.71.

Take CCGACTGGGGCATAAGGTTGCCATAAGCCAGCCC: the PBM binding z-score was -0.377.

Take ATCGAAAGGTCGAAGGGGAGTATACCCACCCGAA: the PBM binding z-score was found to be 2.67.

Turning to AGTCAAAGTGCACTAGGTAACGTAAGATTCAGCT, the PBM binding z-score came to 0.166.

On to GGAACGAGGGCAAAGTTGAGAGCATCTGTCGACG, for which the PBM binding z-score came to 1.55.

Sequence CCTTACGGGTCACTGACAGGTTATTGCATTTGGA returned a PBM binding z-score of 3.93.

The sequence AATACAGGGTCACTAGGCCAGTGTAGGTACGAAT yielded a PBM binding z-score of 4.26.

On to ATATGTAGGATAAGGGTCATTCAGGTTGGTTCGC, for which the PBM binding z-score came out at 5.49.

Sequence GCGACTGGGGCAAAGCAGGTCACCATAAGGTTGG had a PBM binding z-score of 2.52.

In the case of CATGCTAGGTCATGGTCAGCTAATCTACAGTATG, the PBM binding z-score came out at 1.79.

In turn, CGAACTAGGTCATCCAGGACAGTGACTACATTGA displayed a PBM binding z-score of 4.29.

Consider CCTAGTTGGTCAGGAGGTCACTCACCGGATATGA, for which the PBM binding z-score is 3.4.

In turn, ATCTGTAGGTAAAGTTCAGTGAAAGATCGATAGA showed a PBM binding z-score of 1.24.

In the case of CGGCCTAGGTCAGGGCCAGTATAGGAGGAACGTT, the PBM binding z-score turned out to be 0.12.

CGTCCAAGGTCAGCAGGTAAGTGAAAGCGACGTG showed a PBM binding z-score of 2.55.

CCTATTAGTTGACCATAAGGGCAACCTAAGCTCG: the PBM binding z-score turned out to be 0.839.

CCTGACGGGTCAAGGTTATAGCACGGGTGGTACG showed a PBM binding z-score of 2.74.

For CCTGCTAGGTCAGTGGTCAGCTAAAGCAGCTCGC, the PBM binding z-score is -0.183.

CAAACTAGGTCAAAGTCAAAGTCGGTTTGTGCCA returned a PBM binding z-score of 2.38.

In the case of CCTTACAGGTCACTCCAGGTTATAGCATCGGAGT, the PBM binding z-score stood at 4.12.

CAGCCTAGGTCATGGCCAGTATAGGAGGAACGTT showed a PBM binding z-score of 1.84.

With TCTCGGAGGACACGAAAGGTTAGAGCTCGACATC, the PBM binding z-score stood at 0.803.

In turn, CCTACTGGGCCATCAGGACATTGATATCAACGTT yielded a PBM binding z-score of -0.324.

Sequence GTACCAAGGTGAATCGGTCGTTGATGAGTAGGCG showed a PBM binding z-score of -0.122.

The sequence ACTATTAGTTGAGACGAGGGCAACCGGTAGGTTG showed a PBM binding z-score of 0.837.

ACTAACAGGCCAAGTTTGGGTCACTCAAACAAAG returned a PBM binding z-score of 0.973.

As for AGAATGATGTTATTAAGATCAGGGAATTGCGGTC, the PBM binding z-score was 0.0323.

CCTGCTTGGTCATGGTCAGCTAATCTACAGTATG yielded a PBM binding z-score of -0.22.

TCGAGAAGGTTACCAATGGGGCATTCAGCTTTCT had a PBM binding z-score of 0.778.

Turning to CGAATTAGGTCAAGGACAGTGAATCTCCGCACGC, the PBM binding z-score came out at 1.61.

For CGTCAAAGTTCAACTTAGGTAACGTAAAGCACGC, the PBM binding z-score came to 4.56.

On to TCTCGGAGGACACGAAAGGACAGAGCTCGACATC, for which the PBM binding z-score was -0.146.

Turning to TCTTGTAGATCAACAGAAGGTTAAGAAAGATCGA, the PBM binding z-score came out at 0.765.

ATATGTAGGTTAGCAGGGGTCATTCAGACTAGGC: the PBM binding z-score is 6.33.
